Assay outcomes as filed in PubChem BioAssay.
The list is not random: actives were taken first. Their share in the collection is about 4%.
tim10-1 inh: growth inhibitors of tim10-1 mutant yeast, primary screen, luminescence, uHTS. S. cerevisiae tim10-1 ts strain growth, BacTiter-Glo, 24 h. inhibition, % at 20 µM. hit rate 2.2% among 330,000;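 active = inhibition of at least 40%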;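 also: mutant grown at 25 °C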
tim23-1 inh: growth inhibitors of tim23-1 mutant yeast, primary screen, luminescence, uHTS | hit rate 1.3% among 330,000 | S. cerevisiae tim23-1 growth, BacTiter-Glo luminescence, 24 h | inhibition, % at 20 µM;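 active = growth inhibition of the mutant yeast at or above 50%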;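 also: temperature-sensitive mutant grown at 25 °C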
NALP1 inh: NALP1 inflammasome inhibitors in reconstituted yeast, colorimetric, S. cerevisiae, triplicate retest; hit rate 0.61% among 280,000; S. cerevisiae NALP1/ASC/caspase-1 growth, X-gal OD620, 72 h; inhibition, % at 10 µM; in the data active = inhibition mostly above about 24%, no sharp cut-off; inactive = mostly below about 32%
TIM10 inh: growth inhibitors of isogenic TIM10 control yeast, primary screen, counter-screen for tim10-1 yeast inhibitor project, luminescence, uHTS; S. cerevisiae TIM10 strain growth, BacTiter-Glo luminescence, 24 h; inhibition, % at 10 µM; hit rate 1.4% among 330,000; AID 463195, 2010;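 active = inhibition of 40% or more at the single tested concentration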;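 also: wild-type TIM10 isogenic control strain grown at permissive 25 °C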
NLRP3 yeast inh: NALP3 inflammasome inhibitors in reconstituted yeast, primary screen, luminescence, uHTS | hit rate 0.39% among 330,000 | AID 2825, 2010 | inhibition, % at 10 µM | Yeast reconstituted NLRP3/ASC/caspase-1, beta-gal luminescence, 24 h;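 active = inhibition of 50% or more; inactive = inhibition below 50%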
tim23-1 conf: tim23-1 mutant yeast growth inhibitors, confirmation, luminescence, single concentration. S. cerevisiae tim23-1 growth, BacTiter-Glo luminescence, 24 h. hit rate 83% among 4,400. shares compounds with tim23-1 inh. inhibition, % at 20 µM;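 active = inhibition above about 39% in either of two replicate wells at 20 µM, limit read from the data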;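 also: temperature-sensitive tim23-1 mutant grown at 25 °C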
Numbers stand for hits; . = inactive; / = not tested or not shown.

SMILES	tim10-1 inh	tim23-1 inh	NALP1 inh	TIM10 inh	NLRP3 yeast inh	tim23-1 conf
O=C(CCCN1C(=O)/C(=C/c2ccccc2OC(F)F)SC1=S)Nc1cccnc1	.	51	/	.	.	52
CCOC(=O)c1c(NC(=O)COC(=O)c2ccc(C)s2)sc2c1CC(C)(C)NC2(C)C	.	.	/	.	.	/
Cc1ccc(N(C(=O)c2csnn2)C(C(=O)NC2CCCC2)c2ccccn2)cc1 (centres undefined)	.	.	.	.	.	/
COc1ccc(C(C[N+](=O)[O-])c2c(C)[nH]n(-c3ccccc3)c2=O)cc1 (centres undefined)	.	75.7	45.0	.	.	66.6
OC[C@@H]1[C@@H](c2ccccc2)C(c2ccccc2)=NN1c1ccccc1	.	.	/	.	/	/
Cc1cccc(C2=N/C(=C\c3cccs3)C(=O)O2)c1	.	.	.	.	.	/
O=C(COC(=O)COc1ccc(Cl)cc1)NCCNC(=O)COC(=O)COc1ccc(Cl)cc1	.	92.9	/	.	.	.
CCCCOc1ccc(C(=O)NCC2(c3ccccc3)CCOCC2)cc1	.	.	.	.	.	/
O=C(NCCc1c[nH]c2ccccc12)/C(=C\c1ccco1)NC(=O)c1ccco1	.	94	.	.	.	.
O=c1cc(CSc2ccc(Cl)cc2)nc(-c2ccccc2)[nH]1	.	.	.	.	.	/
Cc1cc2nc(-c3ccc[nH]c3=O)n(Cc3ccc(F)cc3)c2cc1C	.	.	.	.	.	/
Cc1cccc(C)c1NC(=O)NC1(C(=O)N2CCCCC2)CCCCC1	.	.	.	.	.	/
COC(=O)c1ccc(-n2c(C)cc(C(=O)CCl)c2C)cc1	.	52.4	.	.	.	.
COc1ccc2c(c1)-c1nc(NC(=O)c3cccs3)sc1CC2	.	53	.	.	.	48
OC[C@@H]1[C@@H](c2ccccc2)C(c2cccc(Cl)c2)=NN1c1ccccc1	.	52	/	.	/	47
CC1CCCCC12NC(=O)N(CC(=O)c1ccc3c(c1)OCO3)C2=O (centres undefined)	.	.	/	.	.	/
Cc1[nH]c(C)c(S(=O)(=O)NCc2ccc(F)cc2)c1C(=O)N1CCCC1	.	.	.	.	.	/
C[C@H](CO)N1C[C@H](C)[C@@H](CN(C)S(=O)(=O)c2ccccc2)Oc2ccc(NC(=O)NC3CCCCC3)cc2C1=O	.	.	/	.	.	/
O=c1c(Cl)nc2cc(Cl)ccc2n1CCNc1ncc(C(F)(F)F)cc1Cl	.	62	.	.	.	.
Cc1ccccc1C([O-])=Nc1ccc[n+](-c2nc3ccccc3nc2NS(=O)(=O)c2ccccc2)c1	.	.	.	.	.	/
CN1CCc2nc3sc(C(=O)C45CC6CC(CC(C6)C4)C5)c(N)c3cc2C1	.	90.1	.	.	.	84.8
Cc1ccc(N=C(NO)c2nonc2N)c(C)c1	.	.	.	.	.	/
Cc1ccc(-c2csc3ncnc(N4CCN(C(=O)c5ccco5)CC4)c23)cc1	.	51	/	.	.	42
COc1cc(C(=O)OCC(=O)N2CC(C)OC(C)C2)cc(OC)c1OC (centres undefined)	.	.	.	.	.	/
CC(C)Cn1nc(NC(=O)C2CCCO2)c2cc3ccccc3nc21 (centres undefined)	.	.	.	.	.	/
SMILES	tim10-1 inh	tim23-1 inh	NALP1 inh	TIM10 inh	NLRP3 yeast inh	tim23-1 conf
Cc1ccc(-c2ccc(=O)n(CCC(=O)NCCN3CCCCC3C)n2)cc1 (centres undefined)	.	.	.	.	.	/
COC(=O)C1=C(C(=O)OC)[C@@H]2Nc3ccccc3[C@@]23C[C@@H](C(=O)OC)N(C(=O)NC2CCCCC2)C3=N1	.	.	/	.	.	/
Cc1ccc(S(=O)(=O)N2CCN(c3ccc(C(=O)N4CCOCC4)cc3[N+](=O)[O-])CC2)cc1	.	.	.	.	.	/
Cc1ccc(NC(=O)c2ccc(Cl)c(NC(=O)c3cccs3)c2)cc1	.	66	.	.	.	66
COc1ccccc1NC(=O)CCCC(=O)OCC(=O)c1ccc(F)cc1	.	.	.	.	.	/
Clc1ccc(-c2[nH]ncc2N=Nc2ccccc2)cc1	.	68	.	.	.	.
COc1ccc(C(=O)N/N=C\c2coc3ccccc3c2=O)cc1	.	51	.	.	.	43
Cc1cccc(-n2cc(-c3ccccc3)c3c(=O)[nH]cnc32)c1	.	54	.	.	.	48
NC(=O)C1CCN(C(=O)c2cc(-c3ccc(Cl)s3)nc3ccccc23)CC1	.	.	/	.	.	/
O=C(NCC1COc2ccccc2O1)c1cccc(S(=O)(=O)NCc2ccccc2)c1 (centres undefined)	.	.	/	.	.	/
COc1ccc(CNC(=O)C2CCN(S(=O)(=O)N3CCCC3)CC2)c(OC)c1	.	.	.	.	.	/
Cc1ccc(C(=O)COC(=O)CNC(=O)Cc2ccccc2)cc1	.	.	.	.	.	/
CCN(CC)c1ccc(/C=N/NC(=O)c2ccc3c(c2)OCCO3)cc1	.	58.9	.	.	.	57.4
CCC(Oc1ccccc1)C(=O)O/N=C(\N)c1ccc(OC)c(OC)c1 (centres undefined)	.	.	.	.	.	/
Cc1ccc(CSc2nnc(-c3cccc(S(=O)(=O)N4CCOCC4)c3)n2C2CCCC2)cc1	.	52	.	.	.	43
C=C1SC(Nc2c(C)cccc2C)=NC12CCCCC2	.	50.2	.	.	.	44.2
Cc1cnn(-c2nc(-c3ccccc3)cc(-c3ccccc3)n2)c1	.	51.9	.	.	.	56.2
Cc1[nH]cnc1CSCc1ccc(Cl)cc1	.	.	.	.	.	/
Cc1nc(-c2ccc(NC(=O)C3CCCCC3)cc2)cs1	.	.	.	.	.	/
CCOC(=O)C1CCCN(C2CC(=O)N(c3ccccc3)C2=O)C1 (centres undefined)	.	.	.	.	.	/
CN(C)/C=N/c1ncn(-c2ncc(C(F)(F)F)cc2Cl)n1	.	.	.	.	.	/
CCN=C1SC(CC(=O)Nc2sc3c(c2C#N)CCCC3)C(=O)N1CC (centres undefined)	.	.	.	.	.	/
N#Cc1cccc(NC(=O)CSc2cccc[n+]2[O-])c1	.	.	/	.	.	/
Cc1ccc(-c2nnc(NC3CCCC3)s2)cc1	.	53	.	.	.	42
C/C(=C\C(=O)c1ccc(C)cc1)Nc1cccc(O)c1	.	51	.	.	.	.
NC(N)=N/N=C/c1ccc(OCc2ccccc2)c(OCc2ccccc2)c1	.	59.7	.	.	.	48.5
COc1ccc(-c2csc(NC(=O)CSCc3c(C)noc3C)n2)cc1OC	.	.	.	.	.	/
Cc1nnc(C)n1/N=C/c1ccc(O)cc1	.	.	.	.	.	/
CCC(=O)Nc1cccc(C2=NN(c3ccccc3)C(c3ccc(OC)cc3)C2)c1 (centres undefined)	.	51.4	.	.	.	.
O=C(COC(=O)CCc1ccccc1)NNC(=O)c1ccccc1	.	.	/	.	.	/
